Common to all, as to experiment: NCI-60 one-dose screen, 48 h (100 = growth as untreated, 0 = no growth, -100 = all killed)
Conditions in all cases: 10 µM unless noted

Assay [1] has as its system NCI-H23 lung.
The subject of assay [2] is NCI-H226 lung.
For assay [3], the system named is NCI-H322M lung.
In assay [4] the test system is HOP-62 NSCLC.
The test system of assay [5] is NCI-H460 lung.
In assay [6] the test system is HOP-92 NSCLC.
The subject of assay [7] is NCI-H522 lung.
Assay [8] concerns A549/ATCC NSCLC.
Assay [9] concerns 786-0 renal.
In assay [10] the test system is COLO 205 colon.
The test system of assay [11] is DU-145 prostate.
Assay [12] relates to K-562 leukemia.
The test system of assay [13] is MALME-3M melanoma.
Assay [14] has as its system MDA-MB-231 breast.
The subject of assay [15] is RXF 393 renal.
Assay [16] has as its system SF-268 CNS.
In assay [17] the test system is SF-295 CNS.
Assay [18] concerns SF-539 CNS.
Assay [19] deals with UACC-257 melanoma.
For assay [20], the system named is M14 melanoma.

SMILES strings stand for the structures. “And” between values parts separate entries of the source, which are not always exact repeats. Equal entries are not always repeated. The panel holds about 83,000 compounds, 20% with a hit somewhere; the sample as a whole holds those more often.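 Method: cells in 96-well plates; compound added at one concentration; 48 h incubation; percent growth measured; values under 10 scored active.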 The source made the active and inactive calls.

For the compound `CC(C)(C)OC(=O)NCc1ccc(CNc2c([N+](=O)[O-])cnc3ccccc23)cc1`, the growth in assay [1] is 46.2% (inactive); in [2], 55.2% (inactive); in assay [3], 91.6% (inactive); in assay [4], 58.5% (inactive); in assay [5], 70.1% (inactive); in assay [6], 32.1% (inactive). Moreover, the growth is 62.4% (inactive) in assay [7]; 72.2% (inactive) in assay [8]; 73.8% (inactive) in assay [9]; 80.1% (inactive) in assay [10]; 77.4% (inactive) in assay [11]; 28.5% (inactive) in assay [12]. Besides, the growth is 86.4% (inactive) in [13]; 72.8% (inactive) in assay [14]; 105% (inactive) in assay [15]; 77% (inactive) in assay [16]; 33.4% (inactive) in assay [17]; 82.8% (inactive) in [18]. Moreover, the growth was 49% (inactive) in [19] and 76% (inactive) in assay [20].
Regarding `CCOC(=O)c1ccccc1NC1=C(Cl)C(=O)c2nc(C)ccc2C1=O`, the growth was 81.5% (inactive) in [1]; 100% (inactive) in assay [2]; 101% (inactive) in assay [3]; 102% (inactive) in [4]; 99.8% (inactive) in assay [5]; 118% (inactive) in [6]. The growth in [7] was 102% (inactive); in assay [8], 107% (inactive); in assay [9], 104% (inactive); in [10] it was 120% (inactive); in assay [11], 112% (inactive); in assay [12] it was 89.6% (inactive). In addition, the growth in [13] is 107% (inactive); in assay [14], 90.3% (inactive); in assay [15], 102% (inactive); in [16], 99.2% (inactive); in assay [17], 110% (inactive); in [18], 96.1% (inactive). The growth in [19] is 99.2% (inactive); in assay [20], 109% (inactive).
Consider `CCCCCCCCCC(=O)NC(C)(C)C(=O)N1CCC[C@H]1C(=O)N[C@@H](CC(C)C)C(=O)N[C@@](C)(CC)C(=O)N[C@@H](CCC(N)=O)C(=O)N[C@H](CCC(N)=O)C(=O)NC(C)(C)C(=O)NC(C)(C)C(=O)N[C@@H](CCC(N)=O)C(=O)N[C@H](CC(C)C)C(=O)N[C@H](CO)CC(C)C`, for which the growth is -85.9% (active) and -32.1% (active) in assay [1]; -71.3% (active) and -31.6% (active) in [2]; -88.1% (active) and 18.4% (inactive) in assay [3]; -70.9% (active) and -64.1% (active) in assay [4]; -83.6% (active) and -71% (active) in [5]; -91.1% (active) and -43.9% (active) in assay [6]. The growth was -83.3% (active) and -75.7% (active) in assay [7]; -72% (active) and 49.1% (inactive) in assay [8]; -82.1% (active) and -64.3% (active) in assay [9]; -63% (active) and -63.6% (active) in assay [10]; -97.6% (active) and -52.1% (active) in [11]; -81.3% (active) and 23% (inactive) in assay [12]. Besides, the growth in assay [13] was -91.4% (active) and -84.4% (active); in [14], -92.8% (active) and -95.8% (active); in assay [15] it was -92.3% (active) and -46.4% (active); in assay [16], -68.6% (active) and -46.2% (active); in assay [17], -92.1% (active) and -84.6% (active); in assay [18], -97.7% (active) and -99% (active). Besides, the growth was -95% (active) and -74% (active) in assay [19]; -77.5% (active) and -65.7% (active) in assay [20].
As to `O=C(CCCCCCN1CC(=O)N2[C@@H](c3cccs3)c3[nH]c4ccccc4c3C[C@H]2C1=O)NO`, the growth is 94.1% (inactive) in assay [1]; 107% (inactive) in assay [2]; 79.8% (inactive) in [3]; 91.2% (inactive) in assay [4]; 77.2% (inactive) in assay [5]; 69% (inactive) in assay [6]. For the same compound, the growth in assay [7] is 44.7% (inactive); in [8] it was 98.9% (inactive); in [9], 103% (inactive); in assay [10], 93.1% (inactive); in assay [11], 90.2% (inactive); in [12], 64.7% (inactive). In addition, the growth in [13] was 27.2% (inactive); in assay [14] it was 93.7% (inactive); in assay [15] it was 89.3% (inactive); in [16], 101% (inactive); in assay [17], 96.9% (inactive); in assay [18], 73.8% (inactive). Moreover, the figures for the growth in assay [19] and in [20] were 66.9% (inactive) and 84.3% (inactive), respectively.
Consider `Cc1ccc(S(=O)(=O)NCCCNc2nccc(-c3[nH]c(-c4ccccc4)nc3-c3ccc(F)c(O)c3)n2)cc1`, for which the growth is 96.2% (inactive) in assay [1]; 93.2% (inactive) in assay [2]; 109% (inactive) in assay [3]; 112% (inactive) in assay [4]; 82.1% (inactive) in [5]; 93.7% (inactive) in assay [6]. The growth in assay [7] is 80.1% (inactive); in assay [8] it was 80.4% (inactive); in assay [9], 104% (inactive); in [10], 91.9% (inactive); in assay [11] it was 98.6% (inactive); in assay [12] it was 30.4% (inactive). The growth was 2.9% (active) in assay [13]; 71.1% (inactive) in [14]; 97.9% (inactive) in [15]; 105% (inactive) in assay [16]; 94.9% (inactive) in assay [17]; 105% (inactive) in assay [18]. The growth in assay [19] is 23.8% (inactive); in [20], 22.9% (inactive).
Turning to `C#C[C@]1(O)CC[C@H]2[C@@H]3CC=C4c5sc(N6CCN(C)CC6)nc5CC[C@]4(C)[C@H]3CC[C@@]21C`, the growth in assay [1] was 57% (inactive); in assay [2], 86.8% (inactive); in [3] it was 77.4% (inactive); in assay [4], 54.8% (inactive); in [5], 49.2% (inactive); in assay [6], 82.7% (inactive). The growth in assay [7] was 28.1% (inactive); in assay [8], 54.7% (inactive); in assay [9], -39.2% (active); in assay [10] it was 66.5% (inactive); in [11] it was 75.5% (inactive); in [12], 0.102% (active). Moreover, the growth in [13] is 56.9% (inactive); in assay [14], 62% (inactive); in assay [15], -22.1% (active); in [16] it was 52.4% (inactive); in assay [17], -39.8% (active); in [18], 7.74% (active). For the same compound, the values for the growth in [19] and in assay [20] were 61.5% (inactive) and -73.4% (active), respectively.
With `O=C(CSc1nc2ccccc2c(=O)n1-c1ccccc1)N/N=C/c1ccc(Oc2ccc(Br)cc2)cc1`, the growth in assay [1] was 49.9% (inactive); in assay [2] it was 77.6% (inactive); in [3], 86.8% (inactive); in assay [4] it was 63.9% (inactive); in assay [5], 28% (inactive); in [6], 73% (inactive). The growth is 48.5% (inactive) in assay [7]; 42.2% (inactive) in assay [8]; 46% (inactive) in assay [9]; 44.4% (inactive) in [10]; 38.3% (inactive) in assay [11]; 62.5% (inactive) in [12]. The growth in [13] is 54.9% (inactive); in [14], 50.9% (inactive); in assay [15] it was 62.2% (inactive); in assay [16] it was 84.3% (inactive); in [17], 83.7% (inactive); in assay [18], 68.7% (inactive). Moreover, the growth in assay [19] is 93.7% (inactive); in assay [20], 56.3% (inactive).
`Cc1ccc(N2CCN(C3=C(Cl)C(=O)c4ncccc4C3=O)CC2)cc1`: the growth was 35.6% (inactive) in assay [1]; 93.2% (inactive) in assay [2]; 97.4% (inactive) in assay [3]; 73.1% (inactive) in [4]; 44.8% (inactive) in assay [5]; 84.4% (inactive) in assay [6]. The growth was 45.2% (inactive) in assay [7]; 91.3% (inactive) in assay [8]; 99.5% (inactive) in assay [9]; 75.3% (inactive) in [10]; 51.7% (inactive) in assay [11]; 6.28% (active) in assay [12]. The growth in assay [13] was 52.8% (inactive); in assay [14], 24.5% (inactive); in assay [15], 12.5% (inactive); in [16], 80.2% (inactive); in [17] it was 97.5% (inactive); in assay [18], 86.6% (inactive). Further, the values for the growth in assay [19] and in assay [20] were 29.6% (inactive) and 70.3% (inactive), respectively.
Take `CN1CCN(c2ccc(C(=O)/C=C/c3cc(F)cc(C(F)(F)F)c3)cc2)CC1`: the growth is 72% (inactive) in assay [1]; 61.8% (inactive) in assay [2]; 78.9% (inactive) in assay [3]; 93.1% (inactive) in assay [4]; 80.2% (inactive) in assay [5]; 40.6% (inactive) in [6]. For the same compound, the growth in [7] is 83.4% (inactive); in assay [8], 66.2% (inactive); in [9], 89.7% (inactive); in assay [10], 100% (inactive); in [11], 49.6% (inactive); in assay [12], 11.1% (inactive). Further, the growth was 91.7% (inactive) in [13]; 72.9% (inactive) in assay [14]; 70.5% (inactive) in assay [15]; 82.8% (inactive) in [16]; 88.6% (inactive) in [17]; 59.5% (inactive) in assay [18]. In addition, the figures for the growth in assay [19] and in assay [20] were 91.1% (inactive) and 92.2% (inactive), respectively.

(Values after PubChem BioAssay (NCI).)
